# S2 tox: cell viability loss in ATXN counter-screen. S2 cells (HEK-293 line with an ATXN2-luciferase reporter) viability, CellTiter-Fluor protease fluorescence, 24 h. hit rate 0.49% among 400,000. Potency, µM (series often up to 56.7 µM), most hits filed as cytotoxic. AID 651635; also: nearly all actives have a fitted effect of over 40% in size
# DT40 TDP1 CPT: DT40-hTDP1 cell growth loss with CPT. chicken DT40 Tdp1-/-;hTDP1 cells + 20 nM CPT, ATP luminescence, 48 h. Potency, µM (top dose mostly 46.2 µM), inactives show at the highest dose activity change, negative = growth inhibition, actives largely listed as inhibitors. hit rate 12% among 420,000; also: % is scaled to controls: 0 for no effect and ±100 for the full control effect; nearly all actives have a fitted effect of over 55% in size
#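 Chicken DT40 Tdp1-/- cells complemented with human TDP1, 400 cells/well, exposed to compounds plus 20 nM camptothecin for at least 48 h at 37 C; viability read as ATP content by CellTiter-Glo luminescence.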
# TGFb inhibitor: TGF-b pathway inhibition; AID 588855; HepG2 CAGA-GFP TGF-b/SMAD3 reporter, GFP fluorescence, 18 h; TGF-beta stimulated, 500 pg/mL final; Potency, µM (titrated, usually from 46.1 µM), for the others: at the highest dose activity, negative = inhibition, usual class: inhibitors; hit rate 1.2% among 410,000; also: % is scaled to controls: 0 for no effect and ±100 for the full control effect; nearly all actives have a fitted effect of over 65% in size
#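 Smad-responsive CAGA-GFP expression was quantified in HEPG2 cells exposed to compounds and 500 pg/mL final TGF-beta for 18 h at 37 degrees C; unstimulated wells defined full inhibition.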
# HepG2 tox: kills HepG2 cells in TGF-b inhibitor counter-screen; HepG2 CAGA-GFP viability, ATP luminescence, 18 h; Potency, µM (highest dose often 46.1 µM), without a hit: top-dose activity change, negative = cytotoxicity, usual class: cytotoxic; hit rate 0.76% among 410,000; AID 588856
#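 CellTiter-Glo luminescence gave cytotoxicity after 18 hours at 37 degrees C. The cells were HepG2 CAGA-GFP in 1% FBS DMEM, stimulated with 500 pg/mL TGF-beta after compound addition. %Activity was normalised to no-cell wells (complete cell-killing) and DMSO (no toxicity), and curves were fitted and classified.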
# DT40 TDP1 no CPT: qHTS for Inhibitors of human tyrosyl-DNA phosphodiesterase 1 (TDP1): qHTS in cells in absence of CPT. DT40 Tdp1-/- hTDP1 cells, no CPT, ATP luminescence, 48 h. Potency, µM (series often up to 46.2 µM), without a hit: at the highest dose activity change, negative = growth inhibition, usual class: inhibitors. hit rate 15% among 420,000. AID 686978, 2013; also: % is scaled to controls: 0 for no effect and ±100 for the full control effect; nearly all actives have a fitted effect of over 55% in size
#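 Cells were dispensed at 400 per well, compounds added by pin tool, plates incubated ≥48 hr at 37 °C, then CellTiter-Glo added for 30 min at room temperature before luminescence reading. Line: DT40 Tdp1-/- complemented with hTDP1; camptothecin omitted.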
# ATXN2 expr inh: reduces ATXN2 reporter expression in HEK-293 cells | HEK-293 ATXN2-luciferase reporter, luminescence, 24 h | Potency, µM (top dose mostly 57 µM), without a hit: at the top dose activity change, negative = inhibition, usual class: inhibitors | hit rate 0.72% among 360,000 | AID 1745845; also: % is scaled to controls: 0 for no effect and ±100 for the full control effect; nearly all actives have a fitted effect of over 55% in size
#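 ATXN2-luciferase reporter cells (luciferase flanked by upstream and downstream ATXN2 gene portions) were treated 24 h at 37 °C with compounds at up to 57 uM. SteadyGlo luminescence gave expression; GF-AFC fluorescence gave viability.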
# * hit, by the source's call; i = inactive; ? = inconclusive; / = no result given; [ ] = remark or other dose. The list is not random: actives were taken first. Their share in the collection is about 17%. Calls follow the shape of the dose curve; as a rule, active = well fitted curve in the direction sought with a large enough effect; inconclusive = small, poorly fitted or top-dose-only effect, or another doubt; inactive = no such curve, though single readings can be large; an effect the other way counts as inactive or inconclusive. Potency is read from the fitted curve at half-maximal effect.
SMILES,S2 tox,DT40 TDP1 CPT,TGFb inhibitor,HepG2 tox,DT40 TDP1 no CPT,ATXN2 expr inh
CCOC(=O)c1c(C)sc2c1N(C(=O)CCl)c1cc(Cl)ccc1S2,18µM*,4.1µM*,?,-90%,4.1µM*,?
COc1ccc(N(CC(=O)NC2CC3CCC2C3)S(=O)(=O)c2ccc(C)cc2)cc1Cl (centres undefined),i,?,-3%,-20%,23µM*,/
CC(C)CNC(=S)N1CCC(C(=O)c2ccc3c(c2)OCCO3)CC1,?,?,-18%,-9%,23µM*,-12%
COc1ccc(OC)c(NC(=O)Cc2nn(C)c(=O)c3ccccc23)c1,i,16µM*,?,-27%,16µM*,-3%
COc1ccc(Cn2c(CCC(=O)Nc3ccc(C)cc3)nc3cccnc32)cc1,i,?,-3%,-5%,15µM*,-27%
CC(C)Nc1nc(NCCN2CCCC2)c2sc(-c3ccccc3)cc2n1,i,6.5µM*,?,-8%,13µM*,?
COC(=O)c1cc(=O)n(CCc2ccc(OC)cc2)c(=Nc2ccc(F)c(Cl)c2)s1,?,?,?,-40%,?,?
CC(CC(=O)Nc1nnc(CC(C)(C)C)s1)c1ccccc1 (centres undefined),i,?,4%,3%,?,/
CCOC(=O)C1(CCOC)CCN(Cc2cnc(-c3cccc(C)c3)nc2)CC1,i,?,-2%,-30%,16µM*,-13%
CC(C)(C)NC(=O)CSc1ncnc2c1cnn2-c1ccccc1,i,?,-33%,-38%,?,/
O=S(=O)(c1ccc(F)cc1)N1CCC(n2c(C(F)(F)F)nc3cccnc32)CC1,i,12µM*,3%,-31%,-103%,-5%
CC(C)c1cnc2c(c1SCC(=O)N1CCCCC1)c(=O)n(C)c(=O)n2C,/,23µM*,-29%,-25%,?,/
COc1cc(C2C3=C(CC(C)(C)CC3=O)NC3=C2C(=O)c2ccccc23)ccc1O (centres undefined),?,-8%,-7%,-5%,-25%,-10%
O=C1OC(c2ccccc2)(c2cc(Br)ccc2O)c2ccccc21 (centres undefined),/,18µM*,20µM*,-183%,?,?
Cc1ccc(SC[C@H](Cc2ccccc2)N2CC[C@@H](C(C)(C)C)CCC2=O)cc1,/,?,-10%,1%,?,/
COCCCN1CC(=O)N2C(c3ccccc3)c3[nH]c4ccccc4c3C[C@H]2C1=O (some centres undefined),i,8%,-18%,-14%,4%,-7%
C/C=C/c1cccc(-c2nc(C(=O)N3CCCCC3)cc3c2[C@@H](CCO)N(C(=O)NC(C)C)C3)c1,i,-3%,/,/,-7%,7%
Cc1ccc(C(=O)N/C(=C/c2ccc(-c3cc(C(F)(F)F)ccc3Cl)o2)C(=O)NCc2cccnc2)cc1,i,?,13µM*,0%,23µM*,-29%
Cn1c(=O)[nH]c(=O)c2c1nc(N1CCCCCC1)n2CCOc1ccccc1,i,-26%,-3%,-16%,23µM*,-8%
CCCn1c(N)c(N(CCOC)C(=O)c2cc(S(=O)(=O)N3CCCCCC3)ccc2OC)c(=O)[nH]c1=O,i,?,-2%,-1%,-6%,-2%
CC1(C(=O)NCCCN2CCCC2=O)CCN1CCc1ccccc1 (centres undefined),i,-22%,3%,18%,-1%,5%
Cc1ccc(CCNC(=O)C2CC(c3cc(C(F)(F)F)cc(C(F)(F)F)c3)=NO2)cc1 (centres undefined),i,?,10%,7%,?,-4%
CC(C)(C)OC(=O)C[C@H]1C/C=C\C[C@H](CC(=O)N[C@H](CO)Cc2ccccc2)C(=O)N[C@@H](Cc2ccccc2)COC1=O,i,16µM*,?,-1%,15µM*,8%
CC(=O)c1ccc(NC(=O)CNc2cc(S(=O)(=O)N3CCOCC3)ccc2N2CCCC2)cc1,i,16µM*,1%,-1%,26µM*,-1%
O=C1c2[nH]nc(-c3ccccc3O)c2C(c2ccccc2F)N1Cc1ccncc1 (centres undefined),?,?,25%,5%,?,-10%
SMILES,S2 tox,DT40 TDP1 CPT,TGFb inhibitor,HepG2 tox,DT40 TDP1 no CPT,ATXN2 expr inh
O=S(=O)(Nc1ccc2oc3c(c2c1)CCCC3)c1cc(Cl)ccc1Cl,i,-30%,?,-106%,?,14%
CC(C)n1c(/C=C\[C@@H](O)C[C@@H](O)CC(=O)O)c(-c2ccc(F)cc2)c2ccccc21,i,/,/,/,/,/
C=CCn1c(SCC(=O)c2cccs2)nnc1-c1cccc(OC)c1,i,-13%,?,-19%,-25%,2%
Cn1c(=O)[nH]c(=O)c2c1nc(N1CCCCCC1)n2Cc1cccc2ccccc12,/,-21%,-9%,4%,16µM*,?
CN1CCCCC1C(=O)N1CCC(Oc2cccc(CN3CCN(c4ccccn4)CC3)c2)CC1 (centres undefined),?,12%[9.04 µM],/,/,?,/
Cc1ccc2[nH]c(=O)c(CN(Cc3ccco3)C(=O)c3ccncc3)cc2c1,i,10µM*,2%,-4%,10µM*,-27%
Cc1cccc(-n2ncc(C(=O)NCc3ccccn3)c2C2CCN(C(=O)OC(C)(C)C)CC2)c1,/,?,-12%,-30%,?,/
CC(Nc1c([N+](=O)[O-])c(=O)oc2ccccc12)C(Cl)c1ccccc1 (centres undefined),i,?,-2%,-13%,23µM*,-10%
O=C(NCC(c1ccco1)N1CCc2ccccc2C1)C(=O)Nc1ccc(F)cc1F (centres undefined),i,18µM*,?,1%,21µM*,9%
CC(C)(C)n1ncc2c(=O)n(Cc3ccc(C#N)c(F)c3)cnc21,/,/,-3%,-1%,/,/
O=C1c2ccccc2CCCC12N=NCC2c1cccc2ccccc12 (centres undefined),i,?,-4%,-28%,?,?
Cc1cccc(N2CCN(C(=O)C3CCN(S(=O)(=O)c4c(C)noc4C)CC3)CC2C)c1 (centres undefined),i,8.2µM*,?,4%,9.2µM*,-26%
O=c1[nH]c(SCc2ccc(Br)cc2)nc2c1CCCC2,i,?,9%,6%,?,8%
O=C(CCc1nc2ccccc2c(=O)[nH]1)N1CCN(C/C=C/c2ccccc2)CC1,i,7.3µM*,1%,-39%,6.5µM*,-19%
O=C(c1cc(C(F)(F)F)cc(C(F)(F)F)c1)N1CCC2(CC1)CN(c1ccccc1)C2,/,?,/,/,13µM*,/
CS(=O)(=O)c1ccc(NC(=O)COc2ccccc2C(=O)Nc2ccccc2)cc1,/,20µM*,-7%,-17%,?,/
CCC(c1nnnn1C(C)(C)CC)N(CCCO)Cc1cc2cccc(C)c2[nH]c1=O (centres undefined),i,-16%,-12%,-3%,-22%,-1%
COc1ccc(Cl)cc1NC(=O)CN(C)C(=O)c1ccc(COc2ccccc2)cc1,i,?,-22%,-14%,?,-5%

# Bioassay records as filed in PubChem.
